Screening results from PubChem BioAssay.
The list is not random: actives were taken first. Their share in the collection is about 19%.
Pf growth 96h: inhibits malaria parasite growth, 96 h; P. falciparum luciferase reporter growth, 96 h; Potency, µM (top dose mostly 28.7 µM), inactives show top-dose activity change, negative = inhibition, most hits filed as inhibitors; 320,000 compounds, 6.9% hits; AID 504834; also: potency is read from the fitted curve at half-maximal effect; % is scaled to controls: 0 for no effect and ±100 for the full control effect
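Two parasite generations (96 h, 37 C, 5% CO2) of compound exposure in infected erythrocytes (0.05% parasitemia, 2% hematocrit). Luciferase-reporter P. falciparum; decreased luminescence indicates inhibited growth, aimed at apicoplast-acting delayed death.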
AMA1 RON2 block: disrupts binding of P. falciparum AMA1 to RON2; AID 720542; Potency, µM (highest dose often 58.2 µM), for inactives: top-dose activity change, negative = inhibition, most hits filed as inhibitors; 360,000 compounds, 0.2% hits; AlphaScreen AMA1-biotinylated RON2 peptide binding;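 also: potency is read from the fitted curve at half-maximal effect; 0% = vehicle wells and -100% = peptide control; nearly all actives have a fitted effect of over 45% in size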
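AMA1 (3D7) with his tag at 25 nM final met compounds first, then biotinylated RON2 peptide at 25 nM; detection used donor plus acceptor beads, 10 µg/mL apiece, read by AlphaScreen after 30 min at room temperature.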
Cycloheximide cs: counter-screen for Shiga toxin inhibitors: cycloheximide protein synthesis inhibition. cell reporter, cycloheximide protein synthesis inhibition counterscreen. AID 2314. max response, %. 300,000 compounds, 12% hits; in the data active = max response mostly above about 13%, no sharp cut-off; inactive = mostly below about 14%; also: read at 38.3 µM for the half of the compounds with a filed dose; 0% is about no effect
Shiga inhibitor: blocks Shiga toxin action in Vero cells; Vero cells, Shiga toxin protein synthesis inhibition reporter; inhibition, % at 38.7 µM; 290,000 compounds, 9.2% hits; in the data active = inhibition mostly above about 28%, no sharp cut-off; inactive = mostly below about 43%; also: 0% is about no effect
SARS PLpro yeast: inhibitors of SARS-CoV papain-like protease in yeast; S. cerevisiae expressing SARS-CoV PLpro, growth rescue; Potency, µM (titrated, usually from 32.9 µM), inactives show at the top dose activity, positive = growth rescue, actives largely listed as activators; 330,000 compounds, 0.19% hits; calls by dose curve; also: potency is read from the fitted curve at half-maximal effect; 0% is about no effect; nearly all actives have a fitted effect of over 55% in size
Pf growth 48h: P. falciparum growth inhibition at 48 hours (one generation). P. falciparum luciferase growth in erythrocytes, 48 h. Potency, µM (top dose mostly 28.7 µM), inactives show at the highest dose activity change, negative = inhibition, usual class: inhibitors. 310,000 compounds, 5.9% hits; also: potency is read from the fitted curve at half-maximal effect; % is scaled to controls: 0 for no effect and ±100 for the full control effect
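Luminescence readout; reporter = integrated firefly luciferase in P. falciparum. RBC culture at 2% hematocrit, 0.1% parasitemia final, 37 C/5% CO2; decreased signal taken as growth inhibition.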
* = called active by the depositor; ? = inconclusive; . = not tested or not shown; [ ] = remark or other dose. Unless noted, calls follow the shape of the dose curve; as a rule, active = well fitted curve in the direction sought with a large enough effect; inconclusive = small, poorly fitted or top-dose-only effect, or another doubt; inactive = no such curve, though single readings can be large; an effect the other way counts as inactive or inconclusive.

SMILES	Pf growth 96h	AMA1 RON2 block	Cycloheximide cs	Shiga inhibitor	SARS PLpro yeast	Pf growth 48h
COc1ccc(NCc2cccnc2)cc1	-21.3%	-8.5%	11.2	-4.5	0.2%	13.7%
CCCCN(CCCNC(=O)C1CCN(C(=O)c2cc3sccc3n2C)CC1)Cc1ccccc1	42.1%	0.0%	-4.9	-10.6	0.2%	5.22µM*
Cc1cc(C(=O)Nc2ccc3c(c2)OCCO3)c2ccccc2n1	-10.9%	-8.3%	21.7*	79.9*	-5.0%	21.0%
CSc1ccc(CNC(C)C(O)c2ccccc2)cc1 (centres undefined)	-1.7%	-0.1%	13.2	-1.0	0.8%	1.85µM*
Cc1ccc2cc(C3CC(c4ccco4)=NN3S(=O)(=O)c3ccccc3)c(Cl)nc2c1 (centres undefined)	0.0%	-4.2%	15.1	-4.0	26.7%	0.0%
COC(CNC(=O)CCc1c(C)nc2c(-c3ccc(F)cc3)c(C)nn2c1C)OC	?	?	-3.7	-3.1	-3.2%	-29.1%
CN(CC(=O)NCc1ccc2c(c1)OCO2)S(=O)(=O)c1ccc(F)cc1	44.4%	-0.9%	1.6	-11.1	0.3%	42.5%
C/C(=N\NC(=O)c1cccc(F)c1)c1ccc(NC(=O)Cc2ccccc2)cc1	-31.5%	-1.8%	41.6*	48.5*	-3.8%	6.3%
COc1ccc(C2c3c(ccc4ccccc34)Oc3ncn4nc(-c5ccco5)nc4c32)cc1 (centres undefined)	3.7µM*	-1.3%	-5.1	-11.9	9.7%	?
CN1/C(=C\C=Nc2ccc3ccccc3c2)C(C)(C)c2ccccc21	49.0%	.	46.8*	53.1	-32.2%	19.0%
CC(=O)c1cccc(NC(=O)N2C3CCC2CC(NC(=O)C2CC2)C3)c1 (centres undefined)	?	-2.1%	1.6	-1.6	-1.1%	9.3%
COc1ccc(/C=C2\C(=N)N3N=C(CC(=O)N4CCOCC4)SC3=NC2=O)cc1	39.2%	1.6%	19.3	-9.4	-1.8%	68.5%
CC(C)C[C@H](NC(=O)[C@H](Cc1c[nH]c2ccccc12)NC(=O)[C@H](CCCCN)NC(=O)CNC(=O)[C@H](CC(C)C)NC(=O)[C@H](CO)NC(=O)[C@@H](N)Cc1cnc[nH]1)C(=O)NCC(=O)N[C@@H](Cc1cnc[nH]1)C(=O)N1CCC[C@H]1C(=O)N[C@@H](CC(=O)O)C(=O)N[C@@H](CCCCN)C(=O)N[C@@H](Cc1ccccc1)C(=O)O	.	.	-3.8	-3.3	.	.
COc1cc2nc(N3CCN(C(=O)[C@@H]4COc5ccccc5O4)CC3)nc(N)c2cc1OC	13.5µM*	.	.	.	.	15.1µM*
CC(CC(=O)N1CCN(c2ccc(C(F)(F)F)cn2)CC1)n1ccnc1 (centres undefined)	-38.7%	-5.9%	4.8	-3.1	-3.8%	-21.7%
CSCCC(NC(=O)COc1ccccc1)C(=O)OC(C)C(=O)Nc1ccccc1C (centres undefined)	28.2%	3.3%	.	.	2.9%	9.7%
O=C(Nc1ccc(C(=O)N2CCCCC2)cc1)C1=CSCCO1	?	-2.5%	28.3*	83.6*	-7.0%	60.9%
CCSc1nnc(NC(=O)c2c(C)noc2C)s1	?	-0.9%	16.4*	17.7	1.6%	-9.6%
CCOC(=O)c1c(C)[nH]c(C)c1C(=O)COC(=O)CNC(=O)C1CCCCC1	7.5%	-2.8%	-1.7	32.8	0.2%	1.5%
CCN(CC)c1nc(N2CCN(C)CC2)nc2ccccc12	401.4%	2.7%	-2.1	.	-0.1%	?
CCN(C(=O)C(C)Sc1ccc(S(=O)(=O)N2CCN(C)CC2)cn1)c1ccccc1 (centres undefined)	11.7µM*	-2.3%	.	.	-3.4%	?
O=C(Nc1ccc2c(c1)OCO2)c1cc(-c2ccncc2)nc2ccccc12	?	-22.8%	18.7*	20.6	-6.1%	?
Fc1cccc(CN2CCN(c3ncccn3)CC2)c1	.	?	6.2	-11.3	6.2%	2.7%
O=C(Nc1ccc(C(=O)NCCCN2CCN(c3ccccc3)CC2)cc1)C1=CSCCO1	33.8%	38.3%	5.6	2.4	5.6%	?
O=C(COC(=O)C(O)c1ccccc1)c1ccc2c(c1)OCCO2 (centres undefined)	21.9%	3.0%	32.0*	102.7*	9.2%	20.1%
SMILES	Pf growth 96h	AMA1 RON2 block	Cycloheximide cs	Shiga inhibitor	SARS PLpro yeast	Pf growth 48h
COCCn1nnnc1C(C(C)C)N1CCOCC1 (centres undefined)	8.28µM*	-1.0%	0.5	1.4	-6.0%	-0.6%
CSCC[C@H](NC(=O)OC(C)(C)C)c1nnc(SCc2cccc(F)c2)o1	30.8%	31.4%	0.6	9.4	-13.5%	?
O=C(NC(=O)c1c(F)cccc1F)Nc1ccccc1SC(F)F	4.2%	3.9%	11.0*	27.6	-1.2%	-13.7%
CSCC[C@H](NC(=O)c1cccc(S(=O)(=O)N2CCN(C)CC2)c1)c1nc2ccccc2[nH]1	.	-1.6%	.	.	-12.9%	.
Cc1cc(C)cc(NS(=O)(=O)c2ccc(NC(=S)Nc3ccccc3)cc2)c1	0.0%	-9.9%	13.8*	-2.4	2.6%	-8.4%
CN1CCc2c(c3c(n2C)CCN(C)[C@H]3c2ccccc2F)[C@@H]1c1ccccc1F	?	.	14.2	-16.4	-2.9%	-14.8%
CCOC(=O)c1c(C)[nH]c(C(=O)COC(=O)CNC(=O)c2ccc(Br)cc2)c1C	58.7%	0.0%	-1.1	-5.3	-2.3%	0.2%
COc1cccc(-c2cnc(C(O)c3c(C)ccc4ccccc34)[nH]2)c1 (centres undefined)	.	26.6%	.	.	.	.
CCOC(=O)N1CCN(Cc2ccc3ccccc3c2)CC1	-17.5%	-27.2%	-2.0	-5.8	9.8%	16.6%
Cc1ccc2[nH]c3c(=O)n(N)c(C)nc3c2c1	5.1%	8.7%	16.7*	37.5	-0.9%	30.1%
CCC/C=N/Nc1nc2ccccc2s1	2.62µM*	15.2%	34.6*	107.7*	-2.1%	7.6%
CCC(COC)NCc1cn(-c2ccc(OC)cc2)nc1-c1cccc(F)c1 (centres undefined)	?	-5.9%	-1.5	9.3	-1.5%	11.7µM*
Nc1ccccc1-[n+]1c(-c2ccccc2)cc(-c2ccccc2)cc1-c1ccccc1	2.08µM*	0.8%	-1.8	-1.5	0.5%	4.65µM*
COc1ccc(CNC(=O)c2cc(C3CC3)nc3c2cnn3C(C)C)cc1	14.7µM*	4.7%	.	.	-1.7%	13.1µM*
CC1(C)C=C(c2ccc(O)cc2)CC(C)(C)N1	13.1µM*	-0.1%	-0.8	-4.8	?	4.0%
N=c1c(S(=O)(=O)c2ccc(Cl)cc2)cc2c(=O)n3ccccc3nc2n1C1CCCC1	60.9%	-1.1%	-2.6	-6.4	?	?
CN1C(=O)NC(=O)/C(=C\C=C\c2ccccc2[N+](=O)[O-])C1=O	139.5%	-4.5%	24.0*	30.7	-5.8%	14.6%
O=C(Nc1ccc(C(=O)N2CCN(c3ccccc3F)CC2)cc1)C1=CSCCO1	-3.3%	-1.2%	25.8*	31.0*	-2.5%	-3.9%
